For some assays here: Potency and affinity values are given separately.
Legend:
Parameters in all cases: scale not given: direction of the effect not stated beside the values
[1] = target: Protein translocase subunit SecA (Escherichia coli (strain K12)) (UniProt P10408); experiment: Assay to Identify E. coli SecA ATPase Inhibitors; type: functional; conditions: 30 µM
[2] = target: T1, Ubiquitin-activating enzyme e1, putative (Leishmania donovani (strain BPK282A1)) (UniProt E9BSI1); experiment: Leishmania donovani Ubiquitin Activating Enzyme (LdE1); type: functional; conditions: 30 µM
T1 sequence (whole entry): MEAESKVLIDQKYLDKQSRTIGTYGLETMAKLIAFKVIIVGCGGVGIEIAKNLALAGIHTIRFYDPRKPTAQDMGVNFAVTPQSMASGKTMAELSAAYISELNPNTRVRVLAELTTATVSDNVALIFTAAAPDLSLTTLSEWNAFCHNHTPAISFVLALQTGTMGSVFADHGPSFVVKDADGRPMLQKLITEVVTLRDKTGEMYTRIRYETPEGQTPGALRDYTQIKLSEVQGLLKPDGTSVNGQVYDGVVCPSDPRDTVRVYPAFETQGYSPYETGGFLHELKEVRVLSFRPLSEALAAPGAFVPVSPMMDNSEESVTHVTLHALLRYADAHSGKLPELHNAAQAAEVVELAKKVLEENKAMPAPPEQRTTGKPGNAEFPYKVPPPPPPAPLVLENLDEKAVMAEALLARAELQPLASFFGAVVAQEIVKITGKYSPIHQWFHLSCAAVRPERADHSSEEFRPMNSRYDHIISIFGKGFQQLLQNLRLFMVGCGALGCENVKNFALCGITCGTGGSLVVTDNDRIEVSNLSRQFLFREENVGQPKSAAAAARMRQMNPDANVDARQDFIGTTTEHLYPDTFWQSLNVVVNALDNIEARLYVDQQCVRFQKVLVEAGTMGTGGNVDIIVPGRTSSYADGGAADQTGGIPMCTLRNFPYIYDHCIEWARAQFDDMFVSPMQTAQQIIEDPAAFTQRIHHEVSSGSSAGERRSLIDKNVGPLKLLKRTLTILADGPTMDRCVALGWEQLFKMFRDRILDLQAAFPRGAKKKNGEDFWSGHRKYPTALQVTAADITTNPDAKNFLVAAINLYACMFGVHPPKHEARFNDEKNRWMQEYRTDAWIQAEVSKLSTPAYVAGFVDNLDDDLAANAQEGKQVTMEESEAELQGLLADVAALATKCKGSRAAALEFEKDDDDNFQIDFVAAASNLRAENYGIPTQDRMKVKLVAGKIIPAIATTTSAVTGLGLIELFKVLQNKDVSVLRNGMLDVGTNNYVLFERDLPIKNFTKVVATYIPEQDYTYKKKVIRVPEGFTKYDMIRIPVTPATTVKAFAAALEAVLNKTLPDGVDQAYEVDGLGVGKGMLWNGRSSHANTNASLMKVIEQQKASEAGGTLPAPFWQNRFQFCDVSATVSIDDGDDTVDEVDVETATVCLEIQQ

[3] = target: AMP-activated protein kinase, AMPK (Homo sapiens) (UniProt P54646+O43741+P54619+Q9UGJ0+Q9Y478+Q13131+Q9UGI9); experiment: AMP-dependent Kinase enzyme assay. An in vitro enzyme assay that detects ADP turnover that is directly proportional to AMPK activity. This uses naive AMPK that is activated during the assay with MK-8722; type: functional; conditions: 30 µM
[4] = target: Sialic acid-binding Ig-like lectin 9 (Homo sapiens) (UniProt Q9Y336); experiment: Hs-Siglec9 ALPHAscreen SOP 20170721; conditions: 10 µM
Trypanosoma cruzi = experiment: Trypanosoma cruzi phosphomannomutase and mannose-1-phosphate guanylyltransferase assay; type: functional; conditions: 10 µM
[5] = target: T2, Arginase-2, mitochondrial (Homo sapiens) (UniProt P78540); experiment: in vitro enzyme assay to detect the production of urea directly proportional to the activity of Arginase II; type: functional; conditions: 33.3 µM; note: in the data most compounds retested in dose-response had high values
T2 sequence (whole entry): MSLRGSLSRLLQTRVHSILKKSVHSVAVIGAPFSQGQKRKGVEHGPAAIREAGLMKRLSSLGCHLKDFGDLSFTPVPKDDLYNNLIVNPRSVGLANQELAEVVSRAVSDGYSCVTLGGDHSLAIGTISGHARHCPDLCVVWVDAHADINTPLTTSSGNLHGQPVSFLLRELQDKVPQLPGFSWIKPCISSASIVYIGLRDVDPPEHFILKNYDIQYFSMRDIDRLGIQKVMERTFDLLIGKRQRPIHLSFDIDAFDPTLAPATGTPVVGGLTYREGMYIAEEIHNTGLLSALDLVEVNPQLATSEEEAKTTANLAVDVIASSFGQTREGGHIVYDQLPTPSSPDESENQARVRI

[6] = target: T3, Proteasome subunit beta (Trypanosoma cruzi) (UniProt O96673); experiment: Trypanosoma cruzi proteasome chymotrypsin-like activity (TcProtChymo) assay.; note: in the data most compounds retested in dose-response had high values; type: functional; conditions: 9.37 µM
T3 sequence (whole entry): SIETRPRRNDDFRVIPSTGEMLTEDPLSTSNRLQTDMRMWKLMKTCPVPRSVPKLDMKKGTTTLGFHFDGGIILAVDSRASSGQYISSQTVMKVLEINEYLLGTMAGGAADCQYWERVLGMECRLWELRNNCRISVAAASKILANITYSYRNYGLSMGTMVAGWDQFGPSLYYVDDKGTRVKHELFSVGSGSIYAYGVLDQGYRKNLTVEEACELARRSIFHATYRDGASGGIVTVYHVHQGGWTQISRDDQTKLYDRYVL

Homo sapiens = organism: Homo sapiens; experiment: To identify inhibition of the IFN signalling (Jak-Stat) pathway via expression of an eGFP reporter gene under the control of an IFN-stimulated response element (ISRE) containing MxA promoter.; type: functional; conditions: 30 µM
[7] = target: T4, Tyrosyl-tRNA synthetase, putative (Trypanosoma cruzi (strain CL Brener)) (UniProt Q4DSP6); experiment: Trypanosoma cruzi tyrosyl tRNA synthetase (TcYRS) _High Tyrosine SOP; type: functional; conditions: 30 µM; note: in the data most compounds retested in dose-response had high values
T4 sequence (whole entry): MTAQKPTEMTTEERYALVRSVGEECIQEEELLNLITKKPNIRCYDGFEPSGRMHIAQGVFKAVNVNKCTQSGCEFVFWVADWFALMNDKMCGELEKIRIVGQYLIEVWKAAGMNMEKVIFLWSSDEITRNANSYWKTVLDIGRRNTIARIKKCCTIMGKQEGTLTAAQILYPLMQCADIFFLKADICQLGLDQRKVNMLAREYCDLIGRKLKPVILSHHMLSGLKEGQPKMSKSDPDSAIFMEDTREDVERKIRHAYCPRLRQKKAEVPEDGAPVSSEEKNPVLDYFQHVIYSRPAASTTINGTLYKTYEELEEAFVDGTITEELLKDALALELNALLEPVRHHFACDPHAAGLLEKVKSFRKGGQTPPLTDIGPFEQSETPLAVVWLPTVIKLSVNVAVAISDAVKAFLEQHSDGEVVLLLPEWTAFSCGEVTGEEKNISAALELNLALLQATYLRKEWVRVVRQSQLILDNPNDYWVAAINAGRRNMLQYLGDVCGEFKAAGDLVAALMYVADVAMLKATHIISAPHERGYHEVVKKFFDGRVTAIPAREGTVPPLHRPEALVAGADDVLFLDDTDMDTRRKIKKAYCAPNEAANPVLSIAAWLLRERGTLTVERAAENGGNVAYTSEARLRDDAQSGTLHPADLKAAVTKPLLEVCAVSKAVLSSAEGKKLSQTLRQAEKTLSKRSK

[8] = target: T4, Tyrosyl-tRNA synthetase, putative (Trypanosoma cruzi (strain CL Brener)); experiment: Trypanosoma cruzi tyrosyl tRNA synthetase (TcYRS) SOP; type: functional; conditions: 30 µM
[9] = target: Chromo domain-containing protein 1 (Saccharomyces cerevisiae (strain ATCC 204508 / S288c) (Baker's yeast)) (UniProt P32657); experiment: ScCHD-1 Enzyme Inhibition Assay; type: functional; conditions: 30 µM; note: in the data most compounds retested in dose-response had high values
Chain of Chromo domain-containing protein 1 (Saccharomyces cerevisiae (strain ATCC 204508 / S288c) (Baker's yeast)) (P32657 whole entry, the tested form may be a part): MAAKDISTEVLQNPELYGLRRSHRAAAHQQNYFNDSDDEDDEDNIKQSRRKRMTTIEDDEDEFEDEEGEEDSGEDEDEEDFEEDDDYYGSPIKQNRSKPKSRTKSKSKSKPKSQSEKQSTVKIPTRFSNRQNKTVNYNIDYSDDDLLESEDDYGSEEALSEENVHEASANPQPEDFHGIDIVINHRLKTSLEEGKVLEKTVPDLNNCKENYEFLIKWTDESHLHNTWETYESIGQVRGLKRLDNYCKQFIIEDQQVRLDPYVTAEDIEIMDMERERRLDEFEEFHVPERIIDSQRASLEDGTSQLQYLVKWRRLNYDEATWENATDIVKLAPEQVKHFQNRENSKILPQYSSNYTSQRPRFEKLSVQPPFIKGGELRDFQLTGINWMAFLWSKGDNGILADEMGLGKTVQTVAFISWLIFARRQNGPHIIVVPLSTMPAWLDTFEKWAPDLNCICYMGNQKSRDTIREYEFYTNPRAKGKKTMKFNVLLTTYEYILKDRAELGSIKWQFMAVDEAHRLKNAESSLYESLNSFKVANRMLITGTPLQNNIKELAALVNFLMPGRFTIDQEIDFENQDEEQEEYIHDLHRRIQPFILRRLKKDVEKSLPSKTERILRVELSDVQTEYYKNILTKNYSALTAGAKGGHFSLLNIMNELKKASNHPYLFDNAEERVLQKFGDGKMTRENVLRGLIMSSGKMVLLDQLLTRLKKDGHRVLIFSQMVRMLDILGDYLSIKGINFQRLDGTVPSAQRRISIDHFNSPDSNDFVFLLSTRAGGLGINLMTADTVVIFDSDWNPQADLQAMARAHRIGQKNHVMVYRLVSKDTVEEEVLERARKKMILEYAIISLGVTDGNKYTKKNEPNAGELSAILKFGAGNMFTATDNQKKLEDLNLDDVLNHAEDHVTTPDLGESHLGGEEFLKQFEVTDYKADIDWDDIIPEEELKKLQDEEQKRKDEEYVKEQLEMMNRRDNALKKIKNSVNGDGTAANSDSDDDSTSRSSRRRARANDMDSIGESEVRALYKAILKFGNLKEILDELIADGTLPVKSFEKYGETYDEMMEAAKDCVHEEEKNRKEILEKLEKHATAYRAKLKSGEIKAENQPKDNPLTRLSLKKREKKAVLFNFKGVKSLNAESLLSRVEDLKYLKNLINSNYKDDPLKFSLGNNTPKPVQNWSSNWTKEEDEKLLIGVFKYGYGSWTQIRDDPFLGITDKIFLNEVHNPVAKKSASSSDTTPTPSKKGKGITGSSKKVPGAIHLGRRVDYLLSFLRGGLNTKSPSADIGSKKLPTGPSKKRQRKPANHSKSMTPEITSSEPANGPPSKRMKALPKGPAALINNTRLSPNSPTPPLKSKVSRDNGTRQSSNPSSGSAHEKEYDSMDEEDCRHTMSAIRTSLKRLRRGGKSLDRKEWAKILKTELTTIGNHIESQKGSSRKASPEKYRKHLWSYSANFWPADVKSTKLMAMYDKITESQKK

Chain of Protein translocase subunit SecA (Escherichia coli (strain K12)) (P10408 whole entry): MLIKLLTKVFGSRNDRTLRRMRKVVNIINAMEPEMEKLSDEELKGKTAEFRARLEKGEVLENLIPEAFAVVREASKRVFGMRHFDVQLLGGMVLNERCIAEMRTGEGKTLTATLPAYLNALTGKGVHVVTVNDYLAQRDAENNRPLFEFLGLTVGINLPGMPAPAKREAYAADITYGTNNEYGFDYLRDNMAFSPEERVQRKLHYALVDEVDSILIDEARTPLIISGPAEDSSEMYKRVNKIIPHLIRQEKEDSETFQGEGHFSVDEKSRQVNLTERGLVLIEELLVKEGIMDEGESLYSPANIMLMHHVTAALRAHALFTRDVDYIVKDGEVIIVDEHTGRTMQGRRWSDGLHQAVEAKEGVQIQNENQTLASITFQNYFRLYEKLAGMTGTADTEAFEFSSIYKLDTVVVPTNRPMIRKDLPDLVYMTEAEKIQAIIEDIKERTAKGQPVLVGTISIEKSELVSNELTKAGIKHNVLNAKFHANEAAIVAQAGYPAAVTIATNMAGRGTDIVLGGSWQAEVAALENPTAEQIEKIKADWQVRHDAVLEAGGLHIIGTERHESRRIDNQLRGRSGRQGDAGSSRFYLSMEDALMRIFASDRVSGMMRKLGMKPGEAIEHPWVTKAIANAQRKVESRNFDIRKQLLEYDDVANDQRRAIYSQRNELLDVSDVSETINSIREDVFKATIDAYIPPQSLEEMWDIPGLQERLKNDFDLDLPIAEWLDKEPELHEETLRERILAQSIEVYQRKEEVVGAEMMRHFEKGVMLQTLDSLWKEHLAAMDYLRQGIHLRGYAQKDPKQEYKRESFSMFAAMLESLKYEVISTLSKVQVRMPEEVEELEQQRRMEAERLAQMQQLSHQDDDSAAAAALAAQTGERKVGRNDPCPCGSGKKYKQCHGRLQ
Chain of Sialic acid-binding Ig-like lectin 9 (Homo sapiens) (Q9Y336 whole entry): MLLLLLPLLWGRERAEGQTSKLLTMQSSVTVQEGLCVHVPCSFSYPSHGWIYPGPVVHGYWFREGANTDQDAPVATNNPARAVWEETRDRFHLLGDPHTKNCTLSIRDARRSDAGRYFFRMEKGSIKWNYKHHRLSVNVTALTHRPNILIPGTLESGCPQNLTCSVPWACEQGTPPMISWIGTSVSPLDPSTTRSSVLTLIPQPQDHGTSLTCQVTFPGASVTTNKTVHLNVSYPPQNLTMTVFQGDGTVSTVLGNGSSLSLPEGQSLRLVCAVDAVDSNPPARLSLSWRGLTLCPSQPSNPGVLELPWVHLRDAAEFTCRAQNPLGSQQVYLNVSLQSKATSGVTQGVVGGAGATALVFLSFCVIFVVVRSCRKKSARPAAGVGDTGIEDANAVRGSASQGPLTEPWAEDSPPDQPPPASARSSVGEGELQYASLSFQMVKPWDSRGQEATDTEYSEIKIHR

Compound	Percent Effect [1]	Percent Effect [2]	Percent Effect [3]	Percent Effect [4]	Percent Effect (Trypanosoma cruzi)	Percent Effect [5]	Percent Effect [6]	Percent Effect (Homo sapiens)	Percent Effect [7]	Percent Effect [8]	Percent Effect [9]
CCc1n[nH]c(C2CN(C(=O)c3cnc[nH]3)CCO2)n1 (configuration not stated)	-4.08%	7.79%	7.86%	7.55%	0.686%	4.84%	9.62%	1.28%	2.86%	-11.8%	-9.8%
O=C(CCNS(=O)(=O)c1ccc2c(c1)CCCC2)NCc1ccoc1	-5%	5.33%	8.4%	5.02%	-2.43%	-2.08%	8.37%	14.2%	4.92%	11.1%	-6.46%
Cc1ccc(C#N)c(N2CCC(c3nccn3CCN(C)C)CC2)n1	-4.49%	2.67%	1.54%	4.68%	-3.6%	-2.08%	11.7%	12.9%	7.1%	11.1%	-8.91%
Cc1ncc(CNC2CCCN(Cc3noc(C4CC4)n3)C2)s1 (configuration not stated)	-0.948%	10.5%	2.18%	8.33%	3.01%	2.3%	10.2%	8.96%	7.35%	19.5%	-8.72%
CC(C)N(C)Cc1nnc2n1CCCN(C(=O)c1ccco1)C2	-1.99%	10.4%	3.35%	2.67%	1.08%	13.6%	14.3%	24.5%	7.41%	14.1%	-7.03%
CCOC(CC)C(=O)NCCC(=O)N1CCN(c2ncccn2)CC1 (configuration not stated)	-2.66%	2.63%	4.87%	5.24%	5.94%	0%	7.19%	0.555%	3.19%	5.2%	1.78%
CCCNC(=O)Cn1cc(-c2ccccc2)cn1	-4.24%	8.86%	12.1%	-0.382%	-5.64%	-0.645%	4.97%	8.94%	2.08%	7.59%	-18.4%
O=C(NCc1ccc(-n2cncn2)nc1)c1ccoc1	-8.93%	0%	-18.3%	31.6%	11.6%	-10.4%	0.901%	3.65%	4.43%	18.5%	-15.1%
Cc1nc(-c2ccccc2)sc1C(=O)NCCNc1ncccn1	-4.03%	-2.63%	-5.12%	-0.445%	-7.94%	4.32%	3.98%	8.09%	6.4%	11.1%	5.7%
O[C@H]1[C@H](n2cc(-c3ccccc3)nn2)c2ccccc2C12CCNCC2	-1.97%	6.94%	-7.62%	0.48%	1.65%	-1.77%	10.2%	12.5%	5.26%	15.4%	-2.48%
c1ccc(-c2nc(CNC3CCc4ncnn4C3)co2)cc1 (configuration not stated)	-6.67%	20.8%	-3.92%	12.6%	7.68%	-3.92%	3.21%	9.63%	8.74%	19.5%	-7.68%
O=C(c1cccnc1)N1CCCC2(CCN(c3ccsc3)C2=O)C1 (configuration not stated)	-2.21%	10.4%	15.5%	-9.57%	-8.19%	11%	20.9%	9.28%	-7.41%	1.28%	-9.17%
Cn1cc(NS(=O)(=O)c2ccc(OC(F)(F)F)cc2)ccc1=O	-4.62%	7.59%	-136%	-4.96%	-9.73%	-1.9%	0.246%	62.5%	0.493%	8.86%	-4.48%
CC1=N[C@@]2(CC[C@@H]3CN(Cc4ccccc4F)C[C@@H]32)C(=O)N1CC1CC1	-5%	0%	5.98%	-2.03%	-0.195%	-2.5%	2.96%	11.1%	4.95%	3.66%	1.49%
Cc1ncc2c(n1)CCCC2NC(=O)c1ccncc1 (configuration not stated)	-8.52%	2.6%	-3.85%	1.2%	-1.87%	-1.38%	3.16%	0.503%	1.07%	-3.7%	-0.226%
Cc1nnc(N2CC[C@H](OCC3CC3)[C@@H](Cc3ccccc3)C2)s1	-2.17%	-5.33%	8.54%	9.81%	5.99%	-31.7%	7.01%	-7.72%	0%	5%	-3.2%
CN(c1ccncn1)C1CC2(CCN(C(=O)CCc3cccs3)C2)C1 (configuration not stated)	-3.27%	1.35%	6.25%	8.01%	5.34%	-1.16%	1.87%	39.7%	5.38%	6.49%	-4.42%
CCc1nc(CN2CCCC(NCc3ncc(C(C)(C)C)o3)C2)no1 (configuration not stated)	-1.05%	18.2%	2.6%	-6.25%	1.27%	1.05%	22.6%	-1.65%	12.4%	35.3%	-24.7%
Cc1noc([C@@H]2C[C@H]3OCC[C@H]3N(S(C)(=O)=O)C2)n1	-1.89%	11%	-9.13%	8.3%	4.37%	-1.6%	9.5%	1.34%	6.25%	8.64%	-4.65%
O=C(NCc1ccco1)c1nn(C2CCS(=O)(=O)C2)c2c1CCCC2 (configuration not stated)	-5.41%	21.1%	7.28%	5.73%	3.02%	-3.55%	13.1%	4.09%	0%	5.2%	-0.898%
CN(C)Cc1ccnc(C2CCCN2Cc2cc[nH]n2)n1 (configuration not stated)	-6.5%	-6.76%	10.3%	-1.81%	-1.78%	-1.16%	6.08%	-0.845%	3.23%	3.9%	1.51%
CN(C)C(=O)N1CCOCC2(CCN(c3ccccn3)C2)C1 (configuration not stated)	-1.92%	-2.7%	-1.14%	-5.57%	-2.64%	2.23%	9.19%	-4.16%	1.07%	1.24%	-3.16%

Reference: ChEMBL document CHEMBL3988442, “University of Dundee, Small-Polar-MMV Screening Library” (2021)
